# Calls of active or inactive are those of the source. Rule for the calls: active = hit-call score of the fitted dose curve at least 0.9, where 1 is the maximum; inactive = score below 0.9.
# Experiment: ATG_EGR_CIS: Attagene CIS-FACTORIAL HepG2 Assay for human Early Growth Response 1 (EGR1) (AID 2282938)
# Conditions: HepG2 Attagene CIS-FACTORIAL EGR reporter mRNA; actives raise or lower the signal
# Description: ATG_CIS is a cell-based, multiplexed-readout assay that uses HepG2, a human liver cell line, with measurements taken at 24 hours after chemical dosing in a 24-well plate.ATG_EGR_CIS is one of 52 assay component(s) measured or calculated from the ATG_CIS assay. It is designed to make measurements of mRNA induction, a form of inducible reporter, as detected with fluorescence intensity signals by Reverse transcription polymerase chain reaction (RT-PCR) and Capillary electrophoresis technology.Data from the assay component ATG_EGR_CIS was analyzed into 1 assay endpoint. This assay endpoint, ATG_EGR_CIS, was analyzed with bidirectional fitting relative to DMSO as the negative control and baseline of activity. Using a type of inducible reporter, measures of mRNA for gain or loss-of-signal activity can be used to understand the reporter gene at the transcription factor-level as they relate to the gene EGR1. Furthermore, this assay endpoint can be referred to as a primary readout, because this assay has produced multiple assay endpoints where this one serves a reporter gene function. To generalize the intended target to other relatable targets, this assay endpoint is annotated to the dna binding intended target family, where the subfamily is zinc finger.
# Human liver HepG2 cells are transiently transfected with multiple reporter transcription units (MRTUs) in 6-well plates using FuGene 6 reagent (Roche; 3 ml FuGene/1 mg DNA). The MRTU constructs are regulated by a cis-regulating element (promoter). […] A major difference between the CIS and TRANS system is that in CIS activities of endogenous TFs are measured, whereas the TRANS assay evaluates changes in activities of exogenous, chimeric NR-Gal4 proteins. […] At the end of 24 hour incubation, total RNA was isolated using TriZol reagent (Invitrogen). The isolated RNA is then reverse-transcribed using oligo(dT) primer and Mo-MLV reverse transcriptase (Invitrogen) with DNAse I (Ambion) treatment for 30 min. The one-tenth of the produced cDNA was amplified by PCR using Taq DNA polymerase (Invitrogen) and two reporter sequence-specific primers. The PCR products were fluorescently labeled by primer extension with 6-arboxyfluorescein (6-FAM) 5'-labeled reporter sequence-specific primer (2 min at 95 C, 20 s at 68 C and 10 min at 72 C) and these products were digested with 5U of HpaI (New England Biolabs) for 2h at 37 C. The fragments were purified using Qiaquick PCR columns (Qiagen), analyzed on an ABI 3130xL genetic analyzer (Applied Biosystems) with peak positions identified by using a set of X-rhodamine (ROX)-labeled MapMarker1000 molecular weight standards (BioVentures). The raw capillary electrophoresis data was processed using Attagraph software (Attagene).
Compound,outcome,AC50
CC(Cl)(Cl)C(=O)O,inactive,–
Cc1cccc(N)c1,inactive,–
CCOP(=S)(OCC)SCSc1ccc(Cl)cc1,inactive,–
O=c1ssc(Cl)c1Cl,–,60.3 µM (active)
CCCCc1ccc(O)cc1,inactive,–
Cc1ccc([N+](=O)[O-])cc1C,inactive,–
O=S1(=O)OCC2C(CO1)C1(Cl)C(Cl)=C(Cl)C2(Cl)C1(Cl)Cl (stereo not given),–,179 µM (active)
CCOP(=S)(OCC)SCS(=O)(=O)CC,inactive,–
Cc1ccc(O)cc1C,inactive,–
O=C(O)C(F)(F)OC(F)(F)C(F)(F)OC(F)(F)C(=O)O,inactive,–
O=P1(N(CCCl)CCCl)NCCCO1 (stereo not given),inactive,–
ClC(Cl)(Cl)c1ccccc1,inactive,–
CC(C)(C)c1ccccc1OP(=O)(Oc1ccccc1)Oc1ccccc1,inactive,–
CC(Cl)CN(C)C (stereo not given),inactive,–
Cc1ccc(C(=O)Cl)cc1,inactive,–
O=C(CBr)OCc1ccccc1,inactive,–
O=S(=O)(F)C(F)(F)C(F)(F)C(F)(F)C(F)(F)C(F)(F)C(F)(F)C(F)(F)C(F)(F)F,inactive,–
CC(O)C(F)(F)C(F)(F)F (stereo not given),inactive,–
CC1(C)CN=C(NN=C(/C=C/c2ccc(C(F)(F)F)cc2)/C=C/c2ccc(C(F)(F)F)cc2)NC1,inactive,–
OCC(F)(F)OC(F)(F)C(F)(F)OC(F)(F)CO,inactive,–

Compound,outcome,AC50
O=C(O)C(Cl)Cl,inactive,–
O=S(=O)(c1ccc(O)cc1)c1ccc(O)cc1,inactive,–
COC(N)=O,inactive,–
Nc1ccc(Sc2ccc(N)cc2)cc1,inactive,–
Nc1cc2c3c(c1)C(c1ccccc1)=N[C@@H](NC(=O)c1cccnc1)C(=O)N3CC2,inactive,–
CNC(=O)Oc1ccc(N(C)C)c(C)c1,inactive,–
O=c1[nH]c2ccccc2c(=O)o1,inactive,–
CCOP(=S)(NC(C)C)Oc1ccccc1C(=O)OC(C)C (stereo not given),inactive,–
CCN(CC)C1CCCCC1,inactive,–
C=CC(=O)OCC(F)(F)C(F)F,inactive,–
O=C(O)C(F)(OC(F)(F)C(F)(F)C(F)(F)F)C(F)(F)F (stereo not given),inactive,–
CCOP(=O)(O)C(N)=O,inactive,–
CCCCOCC1CO1 (stereo not given),inactive,–
N#Cc1c(-c2ccc(Cl)cc2)[nH]c(C(F)(F)F)c1Br,inactive,–
N#Cc1cc([N+](=O)[O-])ccc1N,inactive,–
CCCCOCCOP(=O)(OCCOCCCC)OCCOCCCC,inactive,–
CO/N=C(/C(=O)OC)c1ccccc1COc1ccccc1C,–,43 µM (active)
COP(=O)(CCC(=O)NCO)OC,inactive,–
Cc1ccc2c(c1N)C(=O)c1ccccc1C2=O,inactive,–
COCCOCCO,inactive,–

# Source: PubChem BioAssay (EPA / NIEHS)
